Laboratory results from PubChem BioAssay (EPA / NIEHS).
Values joined by “and” are separate entries in the source; they are usually repeats but may differ in a detail not shown here. Equal values may be shown once. A structure can be active in one record and inactive in another. Active and inactive are the calls of the source. The calls were made as follows: active = hit-call score of the fitted dose curve at least 0.9, where 1 is the maximum; inactive = score below 0.9.

Experiment: ATG_EGR_CIS: Attagene CIS-FACTORIAL HepG2 Assay for human Early Growth Response 1 (EGR1) (AID 2282938)
Settings: HepG2 Attagene CIS-FACTORIAL EGR reporter mRNA; actives raise or lower the signal
Method in brief: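 HepG2, transient MRTU transfection (cis promoters), 24 h compound. RNA → RT (oligo-dT) → PCR → 6-FAM labelling → HpaI cut → CE fluorescence. Bidirectional fit, DMSO baseline.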

Q: For COC(=O)[C@H]1[C@H]2C[C@@H]3c4[nH]c5cc(OC)ccc5c4CCN3C[C@H]2C[C@@H](OC(=O)c2cc(OC)c(OC)c(OC)c2)[C@@H]1OC, which AC50 is on record?
A: Its AC50 is 8.83 µM (active).

Q: Which outcome does the source give for CC(COCC(C)OC(=O)c1ccccc1)OC(=O)c1ccccc1 (stereo not drawn) here?
A: The outcome was “inactive”.

Q: For COc1ccc(C(=O)Nc2nc3ccccc3c(NCc3ccccc3)c2C#N)cc1, which outcome is on record?
A: The outcome was “inactive”.

Q: For Oc1ccc(O)cc1, which outcome is on record?
A: The outcome was “inactive”.

Q: With O=C1O[C@H]([C@H](O)CO)C(O)=C1O as the molecule, how does the outcome read?
A: The outcome was “inactive”.

Q: For O=[Si]=O, which outcome is on record?
A: Its outcome is “inactive”.

Q: Which outcome does the source give for O=C(O)c1cccnc1 here?
A: Its outcome is “inactive”.

Q: With CC(=O)O as the molecule, how does the outcome read?
A: The outcome was “inactive”.

Q: With CC(=O)O[C@]1(C(C)=O)CC[C@H]2[C@@H]3C=C(Cl)C4=CC(=O)[C@@H]5C[C@@H]5[C@]4(C)[C@H]3CC[C@@]21C as the molecule, how does the AC50 read?
A: The AC50 was 27.9 µM (active) and 40.3 µM (active) and 100 µM (active).

Q: And the outcome?
A: The outcome was “inactive”.

Q: For Cc1ccc(C(C)(C)C)c(O)c1, which AC50 is on record?
A: Its AC50 is 158 µM (active).

Q: With NC1CCCCC1 as the molecule, how does the outcome read?
A: Its outcome is “inactive”.

Q: With CC(C)(O)c1ccc(CNC(=O)c2cccnc2Oc2ccc(F)cc2)cc1 as the molecule, how does the outcome read?
A: Its outcome is “inactive”.

Q: Which outcome does the source give for C/C=C/C=C/C(=O)O here?
A: The outcome was “inactive”.

Q: For CC(C)(C)c1ccccc1, which outcome is on record?
A: The outcome was “inactive”.

Q: For S=c1[nH]c2ccccc2s1, which outcome is on record?
A: The outcome was “inactive”.

Q: With O=C(NS(=O)(=O)/C=C/c1cccs1)c1ccc(F)cc1Br as the molecule, how does the outcome read?
A: The outcome was “inactive”.

Q: With O=C(N[C@@H](c1ccccc1)[C@@H]1CCCCN1)c1cccc(C(F)(F)F)c1Cl as the molecule, how does the AC50 read?
A: Its AC50 is 25.7 µM (active).

Q: Which outcome does the source give for CCOCCOCCO here?
A: The outcome was “inactive”.

Q: For CC(C)c1cccc(C(C)C)c1, which outcome is on record?
A: Its outcome is “inactive”.

Q: For Nc1nc(Cl)nc2c1ncn2[C@H]1C[C@H](O)[C@@H](CO)O1, which outcome is on record?
A: Its outcome is “inactive”.

Q: For CCN(CC)CCOc1ccc(C(=C(Cl)c2ccccc2)c2ccccc2)cc1, which AC50 is on record?
A: Its AC50 is 6.34 µM (active).

Q: And the outcome?
A: The outcome was “inactive”.
